The record followed here is PMC12820563, “FoxP3 forms a head-to-head dimer in vivo and stabilizes its multimerization on adjacent microsatellites”.

The full ranking holds about 16,000 sequences; the median of “rpm ratio (pull-down/input)” is about 0.94, and the highest 2% start at about 1.7. What follows is part of a selection rich in the highest values, with near analogues and random picks from the rest.

In the experiment the target is T1, MBP-FoxP1dN (Mus musculus, UniProt P58462 326-579).
T1 sequence: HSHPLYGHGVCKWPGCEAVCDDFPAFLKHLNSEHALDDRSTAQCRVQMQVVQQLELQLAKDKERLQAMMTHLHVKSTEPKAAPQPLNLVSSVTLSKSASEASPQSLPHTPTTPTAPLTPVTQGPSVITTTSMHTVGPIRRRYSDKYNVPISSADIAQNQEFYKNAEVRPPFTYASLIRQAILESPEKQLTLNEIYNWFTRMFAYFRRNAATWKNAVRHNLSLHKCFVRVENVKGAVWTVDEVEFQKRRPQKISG
As to the kind of experiment: PD-seq (MBP pull-down with sequencing); 20 mM Tris-HCl pH 7.5, 100 mM NaCl, 1.5 mM MgCl2, 0.4 uM protein, 0.1 uM dsDNA library, 30 min, room temperature, amylose pull-down; high values mean tight binding. The conditions noted are these: protein: recombinant; tags: His6-MBP; chain copies: 2; dsDNA, one strand shown. The essentials: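 Binding is given as reads-per-million enrichment, pull-down over input, with replicates pooled. The bait was an N-terminus-lacking mouse FoxP3 or FoxP1 fragment with a His6-MBP tag, expressed in E. coli and used at 0.4 µM with 0.1 µM Klenow-filled degenerate double-stranded DNA library for 30 min at room temperature in Tris pH 7.5 buffer with NaCl and MgCl2. Amylose resin pull-down with three washes was followed by proteinase K release, PCR barcoding and Illumina sequencing.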
Consider “GATGATTGTTCTCCCAGCTGATGAATTGCTTATATCGAGTAAACAAATTTTCCTAATCTTTCTGTTCAAGCGCCATCTAC”, for which the binding signal was 1.34 RPM ratio (pull-down/input). With “GATGATTGTTCTCCCAGCTGATGAATTACCGGGCTCGAGTAAACAAATTTTCCTAATCTTTCTGTTCAAGCGCCATCTAC”, the binding signal is 0.841 RPM ratio (pull-down/input). As for “GATGATTGTTCTCCCAGCTGATGAATTCTTATTATCGAGTAAACAAATTTTCCTAATCTTTCTGTTCAAGCGCCATCTAC”, the binding signal is 1.6 RPM ratio (pull-down/input). Take “GATGATTGTTCTCCCAGCTGATGAATTGTTGCAATCGAGTAAACAAATTTTCCTAATCTTTCTGTTCAAGCGCCATCTAC”: the binding signal was 1.87 RPM ratio (pull-down/input). Take “GATGATTGTTCTCCCAGCTGATGAATTGTCAACATCGAGTAAACAAATTTTCCTAATCTTTCTGTTCAAGCGCCATCTAC”: the binding signal was 2.76 RPM ratio (pull-down/input). The result for “GATGATTGTTCTCCCAGCTGATGAATTTAGGACGTCGAGTAAACAAATTTTCCTAATCTTTCTGTTCAAGCGCCATCTAC” reads 0.956 RPM ratio (pull-down/input); that for “GATGATTGTTCTCCCAGCTGATGAATTGTGTTTTTCGAGTAAACAAATTTTCCTAATCTTTCTGTTCAAGCGCCATCTAC”, 2.33 RPM ratio (pull-down/input). To “GATGATTGTTCTCCCAGCTGATGAATTCCGTCCTTCGAGTAAACAAATTTTCCTAATCTTTCTGTTCAAGCGCCATCTAC” belongs 0.801 RPM ratio (pull-down/input); to “GATGATTGTTCTCCCAGCTGATGAATTCCTAATATCGAGTAAACAAATTTTCCTAATCTTTCTGTTCAAGCGCCATCTAC”, 1.07 RPM ratio (pull-down/input). Take “GATGATTGTTCTCCCAGCTGATGAATTGTTTGCCTCGAGTAAACAAATTTTCCTAATCTTTCTGTTCAAGCGCCATCTAC”: the binding signal was 1.96 RPM ratio (pull-down/input). To “GATGATTGTTCTCCCAGCTGATGAATTATCAACATCGAGTAAACAAATTTTCCTAATCTTTCTGTTCAAGCGCCATCTAC” belongs 2.09 RPM ratio (pull-down/input); to “GATGATTGTTCTCCCAGCTGATGAATTGAATGGCTCGAGTAAACAAATTTTCCTAATCTTTCTGTTCAAGCGCCATCTAC”, 0.823 RPM ratio (pull-down/input); to “GATGATTGTTCTCCCAGCTGATGAATTAAAAGTCTCGAGTAAACAAATTTTCCTAATCTTTCTGTTCAAGCGCCATCTAC”, 0.816 RPM ratio (pull-down/input). To “GATGATTGTTCTCCCAGCTGATGAATTTGGTATATCGAGTAAACAAATTTTCCTAATCTTTCTGTTCAAGCGCCATCTAC” belongs 1.23 RPM ratio (pull-down/input); to “GATGATTGTTCTCCCAGCTGATGAATTAAATCTGTCGAGTAAACAAATTTTCCTAATCTTTCTGTTCAAGCGCCATCTAC”, 0.778 RPM ratio (pull-down/input). For “GATGATTGTTCTCCCAGCTGATGAATTAGTATTGTCGAGTAAACAAATTTTCCTAATCTTTCTGTTCAAGCGCCATCTAC”, the binding signal is 2.55 RPM ratio (pull-down/input). As for “GATGATTGTTCTCCCAGCTGATGAATTATATCGATCGAGTAAACAAATTTTCCTAATCTTTCTGTTCAAGCGCCATCTAC”, the binding signal was 0.956 RPM ratio (pull-down/input). In the case of “GATGATTGTTCTCCCAGCTGATGAATTGTCATTATCGAGTAAACAAATTTTCCTAATCTTTCTGTTCAAGCGCCATCTAC”, the binding signal was 1.31 RPM ratio (pull-down/input). With “GATGATTGTTCTCCCAGCTGATGAATTTATGGGATCGAGTAAACAAATTTTCCTAATCTTTCTGTTCAAGCGCCATCTAC”, the binding signal is 0.919 RPM ratio (pull-down/input).

In the case of “GATGATTGTTCTCCCAGCTGATGAATTAGTGTTGTCGAGTAAACAAATTTTCCTAATCTTTCTGTTCAAGCGCCATCTAC”, the binding signal is 2.53 RPM ratio (pull-down/input). On to “GATGATTGTTCTCCCAGCTGATGAATTGGACAAATCGAGTAAACAAATTTTCCTAATCTTTCTGTTCAAGCGCCATCTAC”, for which the binding signal was 1.05 RPM ratio (pull-down/input). As to “GATGATTGTTCTCCCAGCTGATGAATTCTGTTTCTCGAGTAAACAAATTTTCCTAATCTTTCTGTTCAAGCGCCATCTAC”, the binding signal is 1.14 RPM ratio (pull-down/input).

For “GATGATTGTTCTCCCAGCTGATGAATTTTTACAATCGAGTAAACAAATTTTCCTAATCTTTCTGTTCAAGCGCCATCTAC”, the binding signal was 1.23 RPM ratio (pull-down/input).

In the case of “GATGATTGTTCTCCCAGCTGATGAATTTTTTACGTCGAGTAAACAAATTTTCCTAATCTTTCTGTTCAAGCGCCATCTAC”, the binding signal is 0.984 RPM ratio (pull-down/input). As for “GATGATTGTTCTCCCAGCTGATGAATTAAGATCTTCGAGTAAACAAATTTTCCTAATCTTTCTGTTCAAGCGCCATCTAC”, the binding signal is 0.868 RPM ratio (pull-down/input). With “GATGATTGTTCTCCCAGCTGATGAATTTATATTTTCGAGTAAACAAATTTTCCTAATCTTTCTGTTCAAGCGCCATCTAC”, the binding signal was 2.37 RPM ratio (pull-down/input). On to “GATGATTGTTCTCCCAGCTGATGAATTTCTTATTTCGAGTAAACAAATTTTCCTAATCTTTCTGTTCAAGCGCCATCTAC”, for which the binding signal was 1.07 RPM ratio (pull-down/input). In the case of “GATGATTGTTCTCCCAGCTGATGAATTTGTTGGTTCGAGTAAACAAATTTTCCTAATCTTTCTGTTCAAGCGCCATCTAC”, the binding signal is 2.02 RPM ratio (pull-down/input). The result for “GATGATTGTTCTCCCAGCTGATGAATTTTCTGTATCGAGTAAACAAATTTTCCTAATCTTTCTGTTCAAGCGCCATCTAC” reads 1.08 RPM ratio (pull-down/input).

Regarding “GATGATTGTTCTCCCAGCTGATGAATTGAATAAGTCGAGTAAACAAATTTTCCTAATCTTTCTGTTCAAGCGCCATCTAC”, the binding signal is 0.918 RPM ratio (pull-down/input).

Consider “GATGATTGTTCTCCCAGCTGATGAATTTTGTTGCTCGAGTAAACAAATTTTCCTAATCTTTCTGTTCAAGCGCCATCTAC”, for which the binding signal is 1.79 RPM ratio (pull-down/input). To “GATGATTGTTCTCCCAGCTGATGAATTAAATGCGTCGAGTAAACAAATTTTCCTAATCTTTCTGTTCAAGCGCCATCTAC” belongs 1.43 RPM ratio (pull-down/input).
